Data: ChEMBL document CHEMBL4513216, “Probing the Open Global Health Chemical Diversity Library for Multistage-Active Starting Points for Next-Generation Antimalarials” (ACS Infect Dis, 2020)
Out of some 65,000 compounds screened, about 2,100 (3.2%) showed an effect of 50% or more. The median lay at about -52%. The sample holds strong results, similar compounds and a random draw of the others, so the mix is not that of the screen.

system: Plasmodium falciparum; assay: Screen against P. falciparum Asexual Blood Stage (ABS), at 5uM; format: functional, Dd2; settings: tested at 5 uM

| SMILES | INHIBITION |
| --- | --- |
| CN(C)c1ncc2c(n1)C1(CCN(Cc3ccccc3F)C1)COC2 (stereo not given) | 4.25% |
| CC(NC(=O)NCCCn1cncn1)c1ccc(F)cc1 (stereo not given) | 20.8% |
| CC(=O)NCCN1CCC(c2cccs2)CC1 | 6.31% |
| Cc1cc2n(n1)CC(CNCc1ccc(-n3cccn3)cc1)CN2 (stereo not given) | 53.4% |
| CNC(=O)c1nc(CN2CCOC(CCCC(C)C)C2)no1 (stereo not given) | -32% |
| CN(C)CC(C)(C)Cn1cnc(-c2ccccc2)c1-c1cccc(O)c1 | 50.9% |
| CCN1CCC2(C1)CN(S(=O)(=O)c1cn(C)cn1)C2 | -42.2% |
| O=C(Nc1cccnc1-n1cccn1)N1CCCC(N2CCCC2)C1 (stereo not given) | 26.8% |
| O=C(NCCNC1CCCCC1)c1cccs1 | -44.7% |
| CCN(C(C)=O)c1nc(CN2CCCCC2Cn2cncn2)cs1 (stereo not given) | 9.81% |
| O=C(c1ccoc1)N1CCO[C@]2(CCC[C@@H]2COCc2cccnc2)C1 | -54.6% |
| CCc1ccc(S(=O)(=O)N2CCN(CCn3ccnc3)CC2)cc1 | -45.4% |
| Cc1cc2n(n1)CCN(c1nc(N)nc3c1CCNCC3)C2 | -75.3% |
| COCCNC(=O)[C@H]1C[C@@H]2CCN(Cc3nccs3)C[C@H]2O1 | -127% |
| CN1CCC2(CCCN(S(=O)(=O)c3ccc(-c4cnco4)s3)C2)C1 (stereo not given) | 52.1% |
| CN(C)S(=O)(=O)N1CC[C@]2(O)CCN(Cc3cccc(C#N)c3)C[C@@H]2C1 | -58.1% |
| N#Cc1ccc(CNc2cnn(CCN3CCOCC3)c2)cc1 | -16.7% |
| CCOCCC(=O)Nc1ccnn1-c1ccc(Cl)cc1 | -23.8% |
| CC(=O)N(c1ccc(C)cc1)c1nc(CN2CCCCC2C)cs1 (stereo not given) | 61.8% |
| CC(C)c1nn(C)c(Cl)c1CNCc1cccnc1N(C)C | -8.45% |
| Cc1nc(C)n(CC2CCCN2Cc2nc(-c3ccco3)no2)n1 (stereo not given) | -131% |
| c1ccc(C2CCCN(Cc3cc4n(n3)CCNC4)CC2)cc1 (stereo not given) | 37.2% |
| CC(C)Cn1cc2nc(N3CCC(O)CC3)[nH]cc-2c1=O | -52.3% |
| CN(Cc1ccccc1)C(=O)[C@@H]1Cc2[nH]cnc2CN1C | 42.2% |
| CC(=O)N1CCN(CCNc2ncc(Br)cc2C)CC1 | -22.7% |
| Cc1c(C)n(Cc2ccncc2)c2nc3c(c(N)c12)CCCCCC3 | 28.3% |
| CCCc1cnc(C)nc1N1CCC(Cn2cc(CO)nn2)CC1 | -65.7% |
| CN(Cc1ccccc1F)C(C(N)=O)c1ccccc1 (stereo not given) | -90% |

| SMILES | INHIBITION |
| --- | --- |
| Cc1cc(CN(C)C(=O)Nc2ccccc2C)no1 | -85.5% |
| CCN1CC(C(=O)NCCOc2ccc3c(c2)OCO3)CC1=O (stereo not given) | -196% |
| Cc1cccc(CN2CCC3(CCCN(Cc4cnn(C)c4)C3)C2)n1 (stereo not given) | -21.5% |
| O[C@H]1CC[C@@H](Cc2cc(-c3ccc(F)cc3)on2)O[C@@H]1CNCC1CC1 | 63.5% |
| O=C(NCCNc1cc(N2CCCC2)cnn1)Nc1ccccc1F | -93.6% |
| CN(C(=O)Nc1ccncc1)C1CCN(c2ccc(Cl)cc2)CC1 | -10.2% |
| CN(C)C(=O)CN1CCCC2(CCN(c3ccsc3)C2=O)C1 (stereo not given) | -78.3% |
| CC(=O)c1c(C)nn(CC(=O)N2CCCC2c2ccc(C(N)=O)s2)c1C (stereo not given) | -149% |
| O=C(NCc1nn(-c2ccccc2)c2c1CCC2)C1CC1 | -137% |
| Cc1noc(CN2CCOC(CN(C)C)C2)n1 (stereo not given) | -84.3% |
| O[C@H]1CCN(CC2CC2)[C@H]1Cc1ccncc1 | -6.99% |
| CN1CC2(CNCCN(C(=O)Nc3ccccc3)C2)CC1=O (stereo not given) | 33.2% |
| Cc1ccc(-c2nn(C)c(C(=O)O)c2Br)cc1 | -38.6% |
| CSCC(=O)N(C)Cc1noc(-c2ccccc2)n1 | -229% |
| O=C(NCCN1CCC(c2cccs2)CC1)c1ccc(F)cc1Cl | -19.5% |
| Cn1ccnc1CN1CCC(F)(F)C2(CCN(c3cccnc3)C2)C1 (stereo not given) | 60.4% |
| CCc1ccc(CN(C)C(=O)C(c2ccccc2F)N(C)C)nc1 (stereo not given) | -0.644% |
| c1ccc2c(c1)cnn2CCCNC1CCOC2(CCOCC2)C1 (stereo not given) | 68.9% |
| COCC(=O)Nc1ccnc(OCCN(C)C)c1 | -59.7% |
| Cc1nnc2n1CCN(C(C(=O)NC1CC1)c1ccc(F)cc1)C2 (stereo not given) | -127% |
| CCN(Cc1ccccc1)C(=O)CCN1CC(O)C1 | -76.9% |
| Cn1cnc2c1CCN(Cc1csc(-c3ccco3)n1)C2 | 51.3% |
| Cc1ccc(C2CN(c3nnc(C(F)F)s3)CCO2)c(C)c1 (stereo not given) | -42.4% |
| CN1CCCN(c2nccc(-c3c[nH]nc3-c3ccncc3)n2)CC1 | 66.9% |
| CN(CCc1ccncc1)Cc1nccn1Cc1ccccc1 | 42.2% |
| Cc1ccc(CN2C[C@@H]3COC[C@]3(COc3ccc(C#N)cn3)C2)o1 | -45.3% |
| CC(NC(=O)NCCCc1n[nH]c(N)c1C#N)c1cccc(Cl)c1 (stereo not given) | 0.414% |
